From PubChem
A selection: hits, their analogues and other compounds. The true share with any hit is near 11%.
HPGD inh = inhibitors of human 15-hydroxyprostaglandin dehydrogenase (HPGD) | actives 4.3% (n = 150,000) | Potency, µM, for the others: at the highest dose activity change, negative = inhibition, actives largely listed as inhibitors | P15428 | purified HPGD, NADH fluorescence kinetic, PGE2 substrate; further: potency means the concentration at half of the fitted maximal effect
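20 nM HPGD preincubated 15 min at room temperature with compound in 50 mM Tris-HCl pH 8, 0.01% Tween 20. Started with 1 mM NAD+ and 30 uM prostaglandin E2; NADH fluorescence (360/450 nm) read 5 times over 30-s intervals, last minus first.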
PNC assembly inh = blocks assembly of the perinucleolar compartment; actives 3.1% (n = 140,000); AID 2417; PC3M PTB-GFP, PNC prevalence imaging, 16 h; stronger effect = lower value; activity change (PNC), negative = inhibition, % at 10 µM;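 active means readout at or below -70, meaning at least 70% loss of cells showing the perinucleolar compartment, a nuclear body marking cancer cells; inconclusive means readout between -30 and a set limit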;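 further: plate controls were DMSO wells for no effect and camptothecin positive control wells for full effect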
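Compounds are pinned in duplicate onto adhered PC3M cells stably expressing GFP-tagged PTB and incubated 16 h at 37 C. Cells are then fixed, nuclei stained with Hoechst, and PNC-positive cells counted.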
ALDH1A1 inh = ALDH1A1 (human) enzyme inhibition | Purified ALDH1A1, NADH fluorescence, propionaldehyde substrate | Potency, µM (top dose mostly 75.3 µM), without a hit: at the highest dose activity, negative = inhibition, most hits filed as inhibitors | actives 7.3% (n = 220,000);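 further: potency means the concentration at half of the fitted maximal effect; plate controls were no enzyme wells and a reference inhibitor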
Target sequence (P00352 whole entry, looked up): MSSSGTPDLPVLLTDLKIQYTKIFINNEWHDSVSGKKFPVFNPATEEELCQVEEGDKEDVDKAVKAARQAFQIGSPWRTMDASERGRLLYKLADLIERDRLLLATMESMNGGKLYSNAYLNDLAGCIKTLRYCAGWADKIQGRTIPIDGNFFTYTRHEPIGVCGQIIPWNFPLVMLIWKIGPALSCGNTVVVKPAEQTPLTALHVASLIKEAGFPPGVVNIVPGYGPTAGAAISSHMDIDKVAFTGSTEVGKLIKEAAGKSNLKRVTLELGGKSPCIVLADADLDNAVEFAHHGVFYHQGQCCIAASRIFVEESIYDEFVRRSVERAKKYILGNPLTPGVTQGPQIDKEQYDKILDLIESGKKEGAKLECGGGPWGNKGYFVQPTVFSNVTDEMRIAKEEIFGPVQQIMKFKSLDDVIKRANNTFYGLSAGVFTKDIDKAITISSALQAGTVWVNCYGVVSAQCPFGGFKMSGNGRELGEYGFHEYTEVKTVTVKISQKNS
Numbers without * were called inactive; ? = inconclusive; nt = no result given; [ ] = another dose, or the depositor's remark. Unless noted, the call rests on the fitted dose curve; in most records, active means well fitted inhibition curve with a large enough effect (not every such curve was filed as active); inconclusive means small, poorly fitted or top-dose-only effect, or another doubt; inactive means no such curve, though single readings can be large or run the other way. Unless noted, on the % scale 0 is the no-effect control and ±100 the full control effect.

SMILES | HPGD inh | PNC assembly inh | ALDH1A1 inh
CCOC(=O)c1nnn(CC(=O)N2N=C(c3ccc(Cl)cc3)CC2c2ccccc2)c1C(=O)OCC (centres undefined) | -13% | -27 | -14%
NC(=O)C1CC(=O)N(c2ccc(OCc3ccccc3Cl)cc2)C1 (centres undefined) | nt | nt | 5%
CCOC(=O)c1cnc(SCC(=O)c2ccc(C)cc2)nc1N | -3% | -2 | 1%
Cc1cccc(NC(=O)c2cc(NC(=O)C3CC=CCC3C(=O)O)ccc2N2CCOCC2)c1 (centres undefined) | -3% | ? | 3.2µM*
O=S(=O)(c1ccc(NC(=S)NN=C2CCCCC2)cc1)N1CCOCC1 | nt | nt | 14µM*
Cc1ccc(C(=O)NC2CC3CCCC(C2)N3C(=S)NCc2ccco2)cc1 (centres undefined) | nt | nt | 22µM*
Cc1ccccc1COc1ccc(/C(O)=C2/C(=O)C(=O)N(CCCn3ccnc3)C2c2ccco2)cc1 (centres undefined) | -27% | 0 | 11µM*
CC(=O)Nc1ccc(NC(=O)Nc2ccc(C)cc2C)cc1 | nt | nt | -3%
CSc1nnc2c3ccccc3n(Cc3ccccc3)c2n1 | 0% | ? | -5%
COc1ccc2nc(NCc3ccccc3)[nH]c2c1 | -3% | ? | 2%
Cc1c(NS(=O)(=O)c2ccc3[nH]c(=O)[nH]c3c2)c(=O)n(-c2ccccc2)n1C | 3% | -6 | -7%
COc1ccc(OC)c2c(C)cc(N3CCCN(C)CC3)nc12 | ? | -21 | ?
COc1ccc(-c2cc(CNS(=O)(=O)c3ccc(F)cc3)on2)cc1 | nt | nt | -3%
CCOCC(=O)Nc1nc2ccc(S(C)(=O)=O)cc2s1 | -26% | -6 | 18µM*
Cc1ccc(-c2noc(CN3CCOCC3)n2)cc1 | -7% | 7 | -1%
N#Cc1cc(N2CCCCC2)c([N+](=O)[O-])cc1C#N | -16% | 18 | ?
COc1ccc(C(=O)Oc2ccc(C(C)=O)cc2)c(OC)c1 | -1% | -83* | 7%
Cc1cc2c(nc1C)CCCN2CC(O)CN1CCCc2nc(C)c(C)cc21 | nt | nt | 11%[13.5 µM]
COc1ccc(CNC(=O)C(c2ccncc2)N(C(=O)Cc2cccs2)c2ccc(C)cc2)cc1 (centres undefined) | 1% | ? | -7%
CCC(=O)NC(Nc1ncc(C)s1)(C(=O)OC)C(F)(F)F (centres undefined) | -4% | 38 | -7%
CCN(CC)S(=O)(=O)c1cccc(C(=O)N[C@H](C(=O)OCC(=O)NC(=O)NC)C(C)C)c1 | -1% | 57 | 5%
CC1=C(C(=O)OCC(C)C)C(c2cccc(F)c2)N2C(=O)C(C)SC2=N1 (centres undefined) | ? | ? | 0.45µM*
S=C(NC1CCCC1)N1CCOCC1 | nt | nt | 5%
CSCCC(NC(=O)c1ccc(C)o1)C(=O)O (centres undefined) | -11% | 9 | 16µM*
COc1cc(SC)ccc1C(=O)OCC(=O)NC1CCCCC1 | nt | nt | -9%
SMILES | HPGD inh | PNC assembly inh | ALDH1A1 inh
O=C(N/N=C/c1ccc(-c2cccc([N+](=O)[O-])c2)o1)c1cccs1 | nt | nt | -1%
CCCCN1C(=O)C2NN=C(C(=O)OCC)C2C1=O (centres undefined) | -17% | 63 | 0%
CS(=O)(=O)N(CC(=O)NC1CCCC1)C1CCCCC1 | nt | nt | 6%
O=C(c1cccc(C(F)(F)F)c1)N1CCc2c([nH]c3ccccc23)C1C(F)(F)F (centres undefined) | nt | nt | 1%
Cc1ccccc1NC(=O)Nc1cccs1 | -17% | ? | ?
COCCOC(=O)C1=C(C)NC(=O)NC1c1cn(-c2ccccc2)nc1-c1cccs1 (centres undefined) | -4% | -27 | -8%
COc1ccc(N2CCN(C(c3ccccc3)c3nnnn3Cc3ccc(F)cc3)CC2)cc1 (centres undefined) | -6% | 3 | -11%
CN1CC(=O)N(CC(=O)Nc2ccc(SC(F)F)cc2)C1=O | nt | nt | 1%
COCCn1nnnc1CN1CCC(C)CC1 | -7% | -100* | ?
CCN(C(=O)COC(=O)CNS(=O)(=O)c1ccccc1)c1ccccc1 | nt | nt | -4%
Cc1ccc(C(=O)c2sc3nsc(C)c3c2N)cc1 | -27% | ? | 14µM*
Cc1ccc(NC2=C/C(=N/S(=O)(=O)c3cccs3)c3ccccc3C2=O)cc1 | -3% | -101* | 12%
COCCn1c(SCC(=O)Nc2nc(C)c(Cl)cc2Cl)nc2ccccc21 | -8% | -24 | ?
Nc1nnnn1CC(=O)N/N=C/c1cc([N+](=O)[O-])ccc1Cl | nt | nt | 0%
COc1cc2c(cc1O)CCC1C2CC[C@@]2(C)C1CC[C@@H]2O (some centres undefined) | 3% | nt | 4%
COC(=O)C1=C(C(=O)OC)[C@@H]2N(Cc3ccccc3)c3ccccc3[C@@]23C[C@@H](C(=O)OC)N(S(=O)(=O)c2ccc(C)cc2)C3=N1 | -7% | nt | -2%[13.5 µM]
COc1ccc(-n2c(CN3CCN(Cc4ccccc4)CC3)nc3ccc([N+](=O)[O-])cc3c2=O)c(OC)c1 | nt | nt | 20µM*
N#CCCN(C(=O)COC(=O)c1ccc(CNS(=O)(=O)c2ccc(F)c(Cl)c2)cc1)c1ccc(F)cc1 | -22% | 16 | 7%
COc1ccc(N2C(=O)CC(NC3CC3)C2=O)cc1 (centres undefined) | -6% | 1 | -12%
Cc1cc(C)nc(NS(=O)(=O)c2ccc(NC(=O)CN3C(=O)C4CC=CCC4C3=O)cc2)n1 (centres undefined) | nt | nt | 32µM*
c1ccc2c(c1)ncn2CCCOc1ccc2c(c1)CCC2 | ? | 2 | 2%
O=C(CSc1nc2ccccc2n1S(=O)(=O)c1cccc([N+](=O)[O-])c1)NCCc1ccccc1 | ? | -113* | 6%
COc1cc(SC#N)ccc1N=Cc1c(C)[nH]n(-c2ccc(C)c(C)c2)c1=O | -15% | -3 | 0.28µM*
CC(C)(C)C1CCc2c(C(=O)NNC(=O)CCC(=O)O)csc2C1 (centres undefined) | -5% | -1 | 0%
COc1cccc(Oc2nnnn2-c2ccccc2)c1 | nt | -9 | ?
SMILES | HPGD inh | PNC assembly inh | ALDH1A1 inh
CC(=O)N(Cc1ccco1)C1(C(=O)NC2CCCC2)CCCCC1 | -6% | -12 | -8%
COc1ccc(NC(=O)c2cc(S(=O)(=O)NCC3COc4ccccc4O3)ccc2F)cc1 (centres undefined) | -13% | 16 | ?
COc1ccc(CNc2ccnc(-c3cccnc3)n2)c(OC)c1 | nt | nt | 15%
CCN1/C(=C/c2ccc3cccc(C)c3[n+]2CC)Sc2ccccc21 | -1% | ? | ?
Cc1ccc(SCC(=O)NC(=O)c2ccc(S(=O)(=O)N(C)C)cc2)cc1C | -18% | -28 | -3%
COc1ccccc1NC(=O)c1ccc(NC(=O)COC(=O)C2(C)CC2(Cl)Cl)cc1 (centres undefined) | -23% | -27 | ?
N/C(=N\OC(=O)CCC1CCCC1)c1cccc([N+](=O)[O-])c1 | nt | -24 | -2%
COc1ccc(-c2noc(CSc3nnc(Cc4ccccc4)n3-c3cccc(C)c3)n2)cc1OC | -14% | ? | 13µM*
COc1ccccc1C/C(N)=N/OC(=O)/C=C/c1ccccc1 | nt | nt | -3%
COc1cccc(CCc2ccccc2OCC[C@@H]2C[C@@H](O)CN2C)c1 | -7% | nt | -2%
CCCC(=O)Nc1ccc2nc(SCC(=O)Nc3nccs3)sc2c1 | -12% | ? | 0%
O=C(NNS(=O)(=O)c1ccccc1)C1CCN(S(=O)(=O)c2ccccc2)CC1 | -5% | 11 | ?
O=C(COC(=O)c1ccccc1)Nc1ccc(Cl)cn1 | nt | nt | 5%
Cc1ccc2nc(N3CCN(C=O)CC3)nc(-c3ccccc3)c2c1 | -25% | -100* | ?
O=C(c1ccco1)n1nc(NCc2ccccc2)nc1NCc1ccccc1 | 1% | -1 | 10%
CCSc1nnc(NC(=O)c2nc(-c3ccccc3)n(-c3ccccc3)n2)s1 | -19% | -3 | 2%
